For the assay, the target named is Cellular tumor antigen p53 (Homo sapiens) (UniProt P04637). Briefly: Primary qHTS for small molecule compounds that upregulate eGFP-tagged delta133p53alpha (in N-terminal) cells. (AID 2060322).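 Further: cells pre-induced with doxycycline then dosed without doxycycline; series mostly up to about 56 µM; 0% = DMSO vehicle and 100% = reference activator; nearly all actives have a fitted effect of over 75% in size.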 The note with it: NCI-H358 eGFP-delta133p53alpha fluorescence, 24 h; activation: active compounds read high. The gist of the method:
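NCI-H358 cells pre-induced 24 h with 10 ng/ml doxycycline for eGFP-delta133p53alpha, plated dox-free and exposed 24 h at 37C to titrated compounds. Fixed, Hoechst-stained; gated GFP peak intensity by laser scanning cytometry, normalized to DMSO (0%) and 57.5 uM 5-azacytidine (100%).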

SMILES strings stand for the structures. Inconclusive results are not listed. Unmarked numbers belong to inactive results. The call rests on the fitted dose curve; in most records, active means well fitted activation curve with a large enough effect; inconclusive means small, poorly fitted or top-dose-only effect; inactive means no such curve, though single readings can be large or run the other way.

Sequence of Cellular tumor antigen p53 (Homo sapiens) (P04637 whole entry, looked up): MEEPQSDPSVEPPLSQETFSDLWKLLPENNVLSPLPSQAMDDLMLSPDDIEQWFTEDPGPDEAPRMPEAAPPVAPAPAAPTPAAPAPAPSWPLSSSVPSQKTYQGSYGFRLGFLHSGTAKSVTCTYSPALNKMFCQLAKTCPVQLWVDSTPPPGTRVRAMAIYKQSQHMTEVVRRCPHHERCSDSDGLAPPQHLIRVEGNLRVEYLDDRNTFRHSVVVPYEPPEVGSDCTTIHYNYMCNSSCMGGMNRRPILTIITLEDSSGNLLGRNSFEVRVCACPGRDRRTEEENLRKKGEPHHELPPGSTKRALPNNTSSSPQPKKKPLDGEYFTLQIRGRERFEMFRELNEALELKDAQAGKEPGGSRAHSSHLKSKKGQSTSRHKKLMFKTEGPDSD

In the case of `C[C@@H]1CC[C@@]2(OC1)O[C@H]1C[C@H]3[C@@H]4CC=C5C[C@@H](O[C@@H]6O[C@H](CO)[C@@H](O[C@@H]7O[C@@H](C)[C@H](O)[C@@H](O)[C@@H]7O)[C@H](O)[C@@H]6O[C@@H]6O[C@@H](C)[C@H](O)[C@@H](O)[C@@H]6O)CC[C@]5(C)[C@@H]4CC[C@]3(C)[C@@H]1[C@H]2C`, the activation is 15.2%. As to `N[C@@H](Cc1ccc(Oc2cc(I)c(O)c(I)c2)c(I)c1)C(=O)O`, the activation is 11.7%. The result for `Nc1ccc([As](=O)(O)O)cc1` reads -5.02%.

Regarding `COC(=O)[C@@H](N)CCCN/C(N)=N/[N+](=O)[O-]`, the activation is -1.69%. The result for `CC(C)NCC(O)c1ccc([N+](=O)[O-])cc1` (stereo not drawn) reads 16.4%.

Consider `C[C@]12CC[C@H]3[C@@H](CC=C4C[C@@H](O)CC[C@@]43C)[C@@H]1CC[C@@H]2O`, for which the activation is -16.7%.

As to `N#Cc1nn(-c2c(Cl)cc(C(F)(F)F)cc2Cl)c(N)c1S(=O)C(F)(F)F` (stereo not drawn), the activation is -2.51%. As for `Cc1nnc2n1-c1sc(CCC(=O)N3CCOCC3)cc1C(c1ccccc1Cl)=NC2`, the activation was -12.6%. The result for `CC1COC2(c3ccccc3Cl)c3cc(Cl)ccc3NC(=O)CN12` (stereo not drawn) reads 28.5%; that for `COc1ccc(CC2NCCc3cc(OC)c(OC)cc32)cc1OC` (stereo not drawn), -6.46%.

For the compound `O=C(O)COc1ccccc1`, the activation is -28.8%. Then `COc1cc(N)c(Cl)cc1C(=O)NC1CN2CCC1CC2` (stereo not drawn), with 10.7%; and `COC1=CC(C)=C[C@@H](C)[C@@H](O)[C@@H](C)CC(C)=CC=C[C@H](OC)[C@H]([C@@H](C)[C@@H](O)[C@H](C)[C@@]2(O)C[C@@H](O)[C@H](C)[C@@H](C(C)C)O2)OC1=O`, with 6.87%.
